This excerpt belongs to a sample that is enriched for hits.
NOMO-1 viab: STK33 inhibitor candidate reducing NOMO-1 cell viability. NOMO-1 AML viability, CellTiter-Glo luminescence, 72 h. inhibition, % (no concentration beside the values). actives 7.5% (n = 37,000). AID 2330; in the data active = inhibition above about 80%; inconclusive = no clear call, values can overlap the other calls
PD-1 reverse act: reversal of PD-1 mediated T-cell inhibition; AID 2316; activation, % (concentration not given with the values); 29,000 tested, under 10 active; primary human CD4 T cells, PD-L1 beads, CellTiter-Glo 96 h; call rule not given here;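 also: 0% = median vehicle wells and 100% = positive control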
ROS inducer: cancer cell ROS induction. ROS induction (% of piperlongumine), % at 10 µM. U2OS ROS induction, H2DCF-DA fluorescence. actives 2% (n = 46,000); in the data active = ROS induction above about 79%, passing the limit was not always enough; inconclusive = no clear call, values can overlap the other calls;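 also: 0% = DMSO vehicle median and 100% = reference compound median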
The depositor's hits bear a star; ? = inconclusive; · = not tested or not shown; ! = not active in a repeat.

SMILES	NOMO-1 viab	PD-1 reverse act	ROS inducer
Cc1noc(C)c1S(=O)(=O)Nc1ccc2c(c1)CC(=O)N([C@H](C)CO)C[C@@H](C)[C@H](CN(C)Cc1ccc(-c3ccccc3)cc1)O2	44.1	·	?
Clc1ccc(-c2nc(N3CCCCC3)c3ccccc3n2)cc1	·	·	-1.3
Cc1ccc(C(=O)OCC2OC3C(Oc4c(C)c(=O)ncn43)C2OC(=O)c2ccc(C)cc2)cc1 (centres undefined)	·	·	-4.6
O=C(C(Cc1ccccc1Cl)C(=O)N1CCc2ccccc21)N1CCc2ccccc21	40.5	-0.3	140.6*
COc1cccc2c1c(NC(=O)c1nccnc1C(=O)O)nn2C	·	·	-10.0
COc1cc(C(=O)NCc2cccnc2)ccc1OCc1ccc(Cl)cc1	·	·	2.4
Cc1ccccc1NC(=O)CN(c1ccc(Cl)c(Cl)c1)S(C)(=O)=O	25.8	0.5	2.9
CCc1ccc(O)c(NC(=S)NC(=O)COc2ccc(C)cc2C)c1	119.6*	·	·
CCOC(=O)CSc1nc(Nc2ccccc2)c2cnc(N3CCOCC3)nc2n1	111.7*	-3.4	149.6*
CC(C)C1NC(=O)/C(=C/c2cnc[nH]2)NC1=O (centres undefined)	·	·	-0.9
Nc1ncnc(Oc2cccc3cccnc23)c1[N+](=O)[O-]	107.7*	-11.3	-8.1
COc1ccc(C2SCC(C(=O)NC(C)C)N2C(=O)Nc2ccc(C)c(C)c2)cc1 (centres undefined)	·	·	-4.9
O=C(CCCn1sc2ccccc2c1=O)N1CCc2ccccc21	·	·	14.9
O=C(NCCCN1CCOCC1)C(=O)NC1CC1	18.5	-0.2	-1.5
O=C(Cn1ncn2nc(-c3ccco3)cc2c1=O)NCc1ccccc1	·	·	14.9
CCOC(=O)C(C)Oc1ccc2c(-c3ccccc3)cc(=O)oc2c1 (centres undefined)	109.0*	-0.8	106.5*
Cn1nc(OC(C)(C)C(=O)Oc2ccc(Cl)cc2Cl)cc1C(F)(F)F	33.2	-0.4	20.7
COc1ccc(S(=O)(=O)N(C)C[C@H]2Oc3ccc(NC(=O)Nc4ccc(C(F)(F)F)cc4)cc3C(=O)N([C@H](C)CO)C[C@H]2C)cc1	88.1*	-1.2	17.2
COC(=O)c1cc(NC(=O)CN(c2ccc(F)c(Cl)c2)S(C)(=O)=O)ccc1Cl	95.8*	·	·
COCCOC(=O)N1C(=O)[C@@]2(c3cc(C#CCC(C(=O)OC)C(=O)OC)ccc31)[C@H](C(N)=O)[C@H]1C(=O)O[C@H](c3ccccc3)[C@H](c3ccccc3)N1[C@@H]2c1ccccc1OCCO	·	·	161.6*
COc1ccc(C#Cc2cnc3c(c2)C(=O)N([C@H](C)CO)C[C@H](C)[C@H](CN(C)S(=O)(=O)c2ccc(C)cc2)O3)cc1OC	·	·	139.9*
C[C@H]1CN([C@@H](C)CO)C(=O)c2cc(NC(=O)Nc3ccc(C(F)(F)F)cc3)ccc2O[C@@H]1CN(C)Cc1ccc(C(=O)O)cc1	-22.6	1.0	6.9
C[C@@H]1CN([C@H](C)CO)C(=O)Cc2cc(NC(=O)Nc3ccc(C(F)(F)F)cc3)ccc2O[C@H]1CN(C)S(=O)(=O)c1cn(C)cn1	15.5	-0.6	-18.8
O=C(Cn1cnc(SCc2ccccc2)n1)Nc1cccc(C(F)(F)F)c1	·	·	-14.2
CCOC(=O)c1sc(N(Cc2nc(-c3cccc(C)c3)oc2C)C(C)=O)c(C#N)c1C	·	·	19.2
SMILES	NOMO-1 viab	PD-1 reverse act	ROS inducer
C[C@@H]1CN([C@H](C)CO)C(=O)Cc2cc(NC(=O)CCCCCC(=O)Nc3ccccc3N)ccc2O[C@H]1CN(C)CC1CCCCC1	120.4*	0.1	-2.5
CC(CCC(=O)Nc1ccccc1)C(=O)O (centres undefined)	-13.4	2.2	-4.5
C[C@@H]1CN([C@@H](C)CO)C(=O)c2cc(NC(=O)Nc3ccc(F)cc3)ccc2O[C@@H]1CN(C)Cc1ccc(C(F)(F)F)cc1	105.4*	-1.3	8.6
CCC(C)OC(=O)COc1ccc2c(=O)c(Oc3ccccc3Cl)coc2c1 (centres undefined)	·	·	6.1
COc1ccc(N2CCN(c3c(S(=O)(=O)c4ccccc4)cnc4ccc(Cl)cc34)CC2)cc1	·	·	43.9
Cc1nnc(NC(C)C)s1	-6.2	0.6	-1.8
O=C(CSc1nnc(-c2ccncc2)n1-c1ccccc1)Nc1ccc(C(F)(F)F)cc1	16.8	-1.7	4.5
Cc1ccc(/C=N/N(C)S(=O)(=O)c2ccc(C)cc2)cc1	?	-0.1	95.1*
O=[N+]([O-])c1ccc(N2CCN(S(=O)(=O)c3ccc(F)cc3)CC2)cc1NCc1cccnc1	-7.9	-0.9	136.3*
C[C@@H]1CN([C@H](C)CO)C(=O)c2cc(NC(=O)Nc3ccc(C(F)(F)F)cc3)ccc2O[C@H]1CN(C)Cc1ccc(Cl)c(Cl)c1	122.5*	-9.8	-4.9
O=S(=O)(c1ccc(Cl)cc1)N1CCc2ccccc21	120.2*	-9.4	86.8*
Cc1nc(SCC(=O)Nc2cccc(Cl)c2Cl)nc2c1CCCC2	-6.2	·	·
CCCCCC(O)CC(O)CCc1ccc(O)c(OC)c1 (centres undefined)	·	·	-3.1
COC(=O)/C=c1\sc2n(c1=O)CCN=2	·	·	14.7
Cc1onc(-c2c(Cl)cccc2Cl)c1NC(=O)N(C)C	·	·	-9.5
CCCCc1nc2sc3c(NCc4ccccc4)ncnc3c2c2c1COC(C)(C)C2	·	·	-9.3
CCN(CC)C(=S)Sc1ncnc2sc3c(c12)CCCC3	125.4*	-3.3	91.9*
COc1ccc(S(=O)(=O)Nc2ccc3c(c2)CC(=O)N([C@@H](C)CO)C[C@@H](C)[C@@H](CN(C)C(=O)Nc2ccc4c(c2)OCO4)O3)cc1	4.9	1.5	80.5*
C[C@H](CO)N1C[C@H](C)[C@H](CN(C)Cc2ccc(C(=O)O)cc2)Oc2ccc(NC(=O)Nc3ccc(C(F)(F)F)cc3)cc2C1=O	-14.8	0.8	-4.9
C[C@H](CO)N1C[C@H](C)[C@H](CN(C)Cc2cccc(C(F)(F)F)c2)Oc2ncc(-c3cccc(C(F)(F)F)c3)cc2C1=O	·	·	160.5*
CN1C(=O)C(O)(CC(=O)c2ccccc2)c2ccccc21 (centres undefined)	·	·	-12.3
N#C/C(=C\c1ccc(O)c(O)c1)C(=O)Nc1ccccc1	?	-3.9	11.9
CC(CNC1CCCCC1)OC(=O)c1ccccc1 (centres undefined)	21.7	·	-15.9
CCOC(=O)CSc1nc2cc(Cl)c(Cl)cc2n1CC	·	·	-7.5
COc1ccc(CN(C)C[C@@H]2Oc3c(NC(=O)Nc4ccc(F)cc4)cccc3C(=O)N([C@@H](C)CO)C[C@H]2C)cc1	110.3*	-5.0	14.4
SMILES	NOMO-1 viab	PD-1 reverse act	ROS inducer
CCc1ccc(/C=N/N2CCN(Cc3ccccc3)CC2)cc1	·	·	6.5
Cc1ccc(S(=O)(=O)c2ccc(C)cc2)cc1	-1.6	-0.4	-0.8
C[C@@H]1CN([C@H](C)CO)C(=O)c2cccc(NC(=O)Nc3ccc(C(F)(F)F)cc3)c2O[C@@H]1CN(C)Cc1ccc2c(c1)OCO2	103.5*	-3.7	11.0
O=C(CSc1nc(Nc2ccccc2)nc(N2CCOCC2)n1)N1CCc2ccccc21	20.2	·	·
CC(Oc1ccc(F)cc1)C(=O)Nc1sc2c(c1C(N)=O)CCCC2 (centres undefined)	89.3*	-8.7	·
CNCCC(Oc1ccc(C(F)(F)F)cc1)c1ccccc1 (centres undefined)	119.4*!	2.7	4.5
COc1ccc(C)cc1NC(=O)CSc1nnc(-c2ccc(Cl)c(Cl)c2)n1C	4.7	-1.3	8.9

Assay outcomes: PubChem BioAssay, Broad Institute
